From PubChem BioAssay (NCATS)
Results filed as inconclusive are left out. Active and inactive are the calls of the source. Unless noted, calls follow the shape of the dose curve; as a rule, active = well fitted curve in the direction sought with a large enough effect; inconclusive = small, poorly fitted or top-dose-only effect, or another doubt; inactive = no such curve, though single readings can be large; an effect the other way counts as inactive or inconclusive.

Columns and labels:
[1] = qHTS assay for small molecule antagonists of peroxisome proliferator-activated receptor delta signaling (AID 588535; active = well fitted inhibition curve with a large enough effect in the signal ratio, with a control signal flat, not every such curve was filed as active; the % refers to the signal ratio;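 as to max response: cells co-treated with a PPAR-delta agonist as stimulator during compound exposure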); settings: HEK293T PPARd-UAS-bla, beta-lactamase FRET ratio, 18 h; 460 nm channel
Summary of the method: (§1)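 Antagonist-mode qHTS using GeneBLAzer PPAR-delta-UAS-bla HEK293T cells; compound exposure 18 hrs at 37 C over a titration. Ratiometric CCF4 fluorescence at 460/530 nm; concentration-response points fitted to the Hill equation.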

[2] = molecular target: Peroxisome proliferator-activated receptor delta (Homo sapiens) (UniProt Q03181); test: as above; settings: HEK293T PPARd-UAS-bla, beta-lactamase FRET ratio, 18 h; series mostly up to 76.7 µM
Summary of the method: as §1

[3] = qHTS assay for small molecule agonists of retinoid X receptor alpha signaling (AID 588544; calls by dose curve;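 as to activation: 0% = DMSO basal wells and 100% = reference agonist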); settings: HEK293T RXRa-UAS-bla, beta-lactamase reporter, 18 h; 530 nm emission
[4] = molecular target: Retinoic acid receptor RXR-alpha (Homo sapiens) (UniProt P19793); test: as above; settings: HEK293T RXRa-UAS-bla, beta-lactamase reporter, 18 h; series mostly up to 76.7 µM
[5] = molecular target: Thyroid hormone receptor beta (Homo sapiens) (UniProt P10828); test: qHTS assay for small molecule agonists of thyroid hormone receptor beta signaling (AID 588545; calls by dose curve;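 also: 0% = DMSO only and 100% = 10 nM T3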); settings: TR-UAS-bla GripTite HEK 293, beta-lactamase ratio, agonist mode, 18 h; series mostly up to 76.7 µM
Summary of the method: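 TR-UAS-bla GripTite HEK 293 cells (2500/well, medium with 2% charcoal/dextran FBS) were treated in agonist mode for 18 h at 37 C, titrated. Beta-lactamase was read by CCF4 ratio after 2 h; normalized to 10 nM T3 (100%) and DMSO, Hill-fitted for EC50 and efficacy.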

[6] = qHTS assay for small molecule antagonists of retinoid X receptor alpha signaling (AID 588546; active = well fitted inhibition curve with a large enough effect in the signal ratio, with a control signal flat, not every such curve was filed as active; the % refers to the signal ratio;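 also: cells stimulated with 9-cis-retinoic acid as agonist; % is scaled to controls: 0 for no effect and ±100 for the full control effect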); settings: HEK293T RXRa-UAS-bla, beta-lactamase ratio, antagonist mode; measured here: W530 green channel, cytotoxicity proxy
Summary of the method: (§2)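 Beta-lactamase reporter inhibition, read as CCF4 fluorescence ratio (ex 405, em 460/530 nm) after 2 h at RT. HEK293T UAS-bla cells, 2500/well, were stimulated with 9-cis-RA at 500 or 100 nM final alongside test compound for 18 h at 37 C.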

[7] = molecular target: Retinoic acid receptor RXR-alpha (Homo sapiens) (UniProt P19793); test: as above; settings: HEK293T RXRa-UAS-bla, beta-lactamase ratio, antagonist mode
Summary of the method: as §2

[8] = qHTS assay for small molecule activators of the p53 signaling pathway (AID 651743; active = well fitted activation curve with a large enough effect in the signal ratio, not every such curve was filed as active; the % refers to the signal ratio; also: % of control where 0% means no effect); settings: HCT-116 p53RE-bla, beta-lactamase FRET ratio, 16 h; activation: stronger effect = higher value
Summary of the method: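 A beta-lactamase reporter under p53 response element control, stably carried by HCT-116 cells, reported pathway activation. Test compounds were applied for 16 hours at 37 C, and fluorescence was measured 2 hours after adding the B/G FRET substrate.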

[9] = qHTS assay for small molecule activators of the nuclear factor-kappa B (NF-kB) signaling pathway (AID 651749; active = well fitted activation curve with a large enough effect in the signal ratio; the % refers to the signal ratio; also: % of control where 0% means no effect); settings: NF-kB-bla ME-180 cells, beta-lactamase FRET ratio, 16 h; activation: stronger effect = higher value
Summary of the method: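 FRET-based beta-lactamase detection in ME-180 cells reports NF-kB response-element-driven transcription following overnight (16 hr) compound treatment.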

[10] = qHTS assay for environmental chemicals that activate the Aryl hydrocarbon Receptor (AhR) signaling pathway (AID 651777); settings: 1A2-DRE human hepatoma cells, luciferase, 24 h; activation: stronger effect = higher value; also: % of control where 0% means no effect; nearly all actives have a fitted effect of over 15% in size
Summary of the method: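 Reporter gene assay: hepatoma cells with DRE/CYP1A2-luciferase, 24 hr compound incubation at 37 C, 5% CO2, luminescence after One-Glo (30 min, RT).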

[11] = molecular target: Peroxisome proliferator-activated receptor alpha (Homo sapiens) (UniProt Q07869); test: qHTS assay for small molecule agonists of the peroxisome proliferator-activated receptor alpha (PPARalpha) signaling pathway (AID 651778); settings: PathHunter PPARalpha complementation, chemiluminescence, 6 h; max response: stronger effect = higher value; also: % of control where 0% means no effect
Summary of the method: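 Chemiluminescence from complemented enzyme reported PPARalpha activation in cells after 6 hr of compound treatment at 37 C. The detection reagent was incubated for 60 min at room temperature, and compounds were scored as agonists.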

[12] = qHTS assay for small molecule agonists of the antioxidant response element (ARE) signaling pathway measured by Nrf2-dependant transcriptional activity (AID 720636; active = well fitted curve in the direction sought with a large enough effect in the repeat runs; an effect the other way counts as inactive or inconclusive;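 also: HepG2 cells with an ARE-driven luciferase reporter; % of control where 0% means no effect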); settings: ARE-luc HepG2, Nrf2 luciferase reporter, 16 h; series mostly up to 92.4 µM
Summary of the method: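 Nrf2-dependent transcription is measured in ARE-luc HepG2 cells: compound is applied for 16 hr at 37 C after a 6 hr attachment period, and luciferase activity is quantified by luminescence using ONE-Glo.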

[13] = qHTS assay for small molecule agonists of the antioxidant response element (ARE) signaling pathway measured by Nrf2-dependant transcriptional activity - cell viability counter screen (AID 720653; active = well fitted curve in the direction sought with a large enough effect in the repeat runs; an effect the other way counts as inactive or inconclusive; also: % is scaled to controls: 0 for no effect and ±100 for the full control effect); settings: ARE-bla HepG2 viability, CellTiter-Glo ATP luminescence, 16 h; max response: stronger effect = lower value
Summary of the method: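 Cytotoxicity counter screen: intracellular ATP quantified by CellTiter-Glo luminescence in the same ARE-bla HepG2 plates, after 16 h compound exposure and a 2 h beta-lactamase substrate step.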

[14] = qHTS assay for cell viability of HEK293 cells (AID 743288); settings: ATP luminescence (CellTiter-Glo), 18 h; max response: stronger effect = lower value; also: % is scaled to controls: 0 for no effect and ±100 for the full control effect; nearly all actives have a fitted effect of over 50% in size
Summary of the method: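 After 18 h compound exposure at 37 C, parental HEK293 cells (2,000/well) are lysed with CellTiter-Glo and luminescence is read following 30 min at room temperature.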

[15] = qHTS assay for cell viability of the p53RE-bla HCT-116 cell line (AID 743292); settings: p53RE-bla HCT-116 viability, ATP luminescence, 16 h; series mostly up to 95 µM; also: % is scaled to controls: 0 for no effect and ±100 for the full control effect; nearly all actives have a fitted effect of over 55% in size
Summary of the method: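 ATP-based luminescence, 16 h compound exposure at 37 C, p53RE-bla HCT-116 cells at 4,000/well.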

[16] = molecular target: Nuclear receptor subfamily 1 group I member 2 (Rattus norvegicus) (UniProt Q9R1A7); test: qHTS assay for small molecule activators of the rat pregnane X receptor (rPXR) signaling pathway (AID 651751; call rule not given here; also: 0% is about no effect); settings: rPXR reporter cells, luciferase (One-Glo), 24 h
[17] = qHTS assay for small molecule activators of the human pregnane X receptor (PXR) signaling pathway (AID 720659; call rule not given here; also: 0% is about no effect); settings: DPX-2 HepG2 CYP3A4-luciferase, 24 h; series mostly up to 92.3 µM
[18] = molecular target: Vitamin D3 receptor (Homo sapiens) (UniProt P11473); test: qHTS assay for small molecule antagonists of vitamin D receptor signaling (AID 588541; calls by dose curve;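 also: receptor activated by calcitriol during compound treatment; % is scaled to controls: 0 for no effect and ±100 for the full control effect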); settings: HEK293T VDR-UAS-bla, beta-lactamase ratio, antagonist mode; series mostly up to 76.7 µM
Summary of the method: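 Antagonist-mode beta-lactamase reporter assay: HEK293T VDR-UAS-bla cells were exposed to titrated compound alongside 1-alpha,25-dihydroxyvitamin D3 at 3 nM final for 16 h. Values were normalized to the 50 nM agonist control and DMSO basal, with IC50 and efficacy from Hill equation fits.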

[19] = molecular target: Vitamin D3 receptor (Homo sapiens) (UniProt P11473); test: qHTS assay for small molecule agonists of vitamin D receptor signaling (AID 588543; calls by dose curve;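 also: 0% = DMSO basal and 100% = reference agonist control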); settings: HEK293T VDR-UAS-bla, beta-lactamase ratio, 16 h; series mostly up to 76.8 µM
Summary of the method: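 GeneBLAzer VDR-UAS-bla HEK293T cells in 2% charcoal-stripped FBS medium were dosed with compound titrations for 16 h at 37 °C; CCF4 β-lactamase readout (405 nm ex, 460/530 nm em). EC50 and efficacy from Hill fits, normalized to 50 nM calcitriol (100%) and DMSO (0%).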

[20] = molecular target: Glucocorticoid receptor (Homo sapiens) (UniProt P04150); test: qHTS assay for small molecule antagonists of glucocorticoid receptor signaling (AID 588533; active = well fitted inhibition curve with a large enough effect in the signal ratio, with a control signal flat, not every such curve was filed as active; the % refers to the signal ratio;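 also: cells stimulated with 2 nM dexamethasone as agonist; % is scaled to controls: 0 for no effect and ±100 for the full control effect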); settings: HeLa MMTV-bla, GRE beta-lactamase ratio, antagonist mode, 18 h; series mostly up to 76.8 µM
Summary of the method: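 Antagonist-mode qHTS: compound titrations added to GRE-bla HeLa cells, then dexamethasone 2 nM final; 18 h, 37 C. CCF4 FRET fluorescence normalized to dexamethasone and DMSO; IC50 from Hill fit.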

Chain of Peroxisome proliferator-activated receptor alpha (Homo sapiens) (Q07869 whole entry, looked up): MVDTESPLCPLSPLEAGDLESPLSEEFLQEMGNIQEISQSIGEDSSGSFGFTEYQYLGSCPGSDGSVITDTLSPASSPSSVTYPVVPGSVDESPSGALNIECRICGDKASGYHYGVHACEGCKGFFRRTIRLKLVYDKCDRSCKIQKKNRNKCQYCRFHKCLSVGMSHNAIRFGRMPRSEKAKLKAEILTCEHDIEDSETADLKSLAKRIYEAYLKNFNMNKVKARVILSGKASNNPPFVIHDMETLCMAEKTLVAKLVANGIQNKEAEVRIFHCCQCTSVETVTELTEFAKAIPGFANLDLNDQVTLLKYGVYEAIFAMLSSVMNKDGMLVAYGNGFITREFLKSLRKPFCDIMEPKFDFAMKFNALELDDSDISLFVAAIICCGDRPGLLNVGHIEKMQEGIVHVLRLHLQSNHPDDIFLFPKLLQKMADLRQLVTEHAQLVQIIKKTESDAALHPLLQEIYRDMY
Chain of Nuclear receptor subfamily 1 group I member 2 (Rattus norvegicus) (Q9R1A7 whole entry, looked up): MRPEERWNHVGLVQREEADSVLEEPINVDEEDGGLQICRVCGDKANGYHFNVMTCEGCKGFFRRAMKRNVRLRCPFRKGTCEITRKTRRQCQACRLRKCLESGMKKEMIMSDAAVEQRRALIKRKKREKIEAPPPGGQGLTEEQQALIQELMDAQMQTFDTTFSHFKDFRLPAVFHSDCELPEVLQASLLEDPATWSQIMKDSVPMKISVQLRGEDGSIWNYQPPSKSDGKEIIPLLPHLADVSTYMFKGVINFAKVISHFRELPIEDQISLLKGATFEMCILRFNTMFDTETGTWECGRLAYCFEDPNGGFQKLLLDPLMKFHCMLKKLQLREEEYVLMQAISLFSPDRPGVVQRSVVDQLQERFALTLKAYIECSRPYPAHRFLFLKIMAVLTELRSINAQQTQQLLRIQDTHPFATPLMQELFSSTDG
Chain of Peroxisome proliferator-activated receptor delta (Homo sapiens) (Q03181 whole entry, looked up): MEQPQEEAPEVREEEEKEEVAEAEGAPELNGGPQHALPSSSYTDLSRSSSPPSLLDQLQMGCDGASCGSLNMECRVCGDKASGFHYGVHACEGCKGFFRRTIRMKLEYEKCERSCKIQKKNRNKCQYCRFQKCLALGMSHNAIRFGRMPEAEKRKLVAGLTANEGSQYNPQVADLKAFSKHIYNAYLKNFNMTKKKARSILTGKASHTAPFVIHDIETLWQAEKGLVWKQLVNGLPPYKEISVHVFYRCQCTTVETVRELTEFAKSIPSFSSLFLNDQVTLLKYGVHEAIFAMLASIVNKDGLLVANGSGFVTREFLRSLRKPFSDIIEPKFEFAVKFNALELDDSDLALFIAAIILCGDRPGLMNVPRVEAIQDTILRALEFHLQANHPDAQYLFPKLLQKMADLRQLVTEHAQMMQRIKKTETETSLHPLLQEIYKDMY
Chain of Retinoic acid receptor RXR-alpha (Homo sapiens) (P19793 whole entry, looked up): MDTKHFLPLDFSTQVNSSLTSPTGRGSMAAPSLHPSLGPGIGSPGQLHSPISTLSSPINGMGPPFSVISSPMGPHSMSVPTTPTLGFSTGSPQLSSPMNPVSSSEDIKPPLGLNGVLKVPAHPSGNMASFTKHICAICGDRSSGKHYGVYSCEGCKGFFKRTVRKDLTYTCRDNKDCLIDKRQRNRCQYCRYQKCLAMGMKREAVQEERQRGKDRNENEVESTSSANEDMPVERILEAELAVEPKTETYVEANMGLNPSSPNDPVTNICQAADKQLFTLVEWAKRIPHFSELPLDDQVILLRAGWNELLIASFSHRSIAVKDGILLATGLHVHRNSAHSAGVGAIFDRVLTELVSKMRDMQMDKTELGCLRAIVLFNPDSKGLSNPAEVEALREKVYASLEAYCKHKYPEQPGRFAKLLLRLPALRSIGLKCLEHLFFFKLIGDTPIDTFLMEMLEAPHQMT
Chain of Thyroid hormone receptor beta (Homo sapiens) (P10828 whole entry, looked up): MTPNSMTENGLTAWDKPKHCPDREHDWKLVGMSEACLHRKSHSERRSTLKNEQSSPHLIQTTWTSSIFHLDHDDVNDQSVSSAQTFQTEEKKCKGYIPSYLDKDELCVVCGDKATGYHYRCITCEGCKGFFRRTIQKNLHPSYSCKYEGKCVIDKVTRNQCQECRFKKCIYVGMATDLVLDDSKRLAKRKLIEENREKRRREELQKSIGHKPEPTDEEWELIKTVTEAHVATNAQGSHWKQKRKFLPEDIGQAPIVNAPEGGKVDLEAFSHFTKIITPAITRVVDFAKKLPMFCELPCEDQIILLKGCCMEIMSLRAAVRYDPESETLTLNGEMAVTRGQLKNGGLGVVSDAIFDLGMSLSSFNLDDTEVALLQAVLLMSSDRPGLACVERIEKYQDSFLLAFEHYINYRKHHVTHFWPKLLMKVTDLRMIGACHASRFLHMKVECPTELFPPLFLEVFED
Chain of Glucocorticoid receptor (Homo sapiens) (P04150 whole entry, looked up): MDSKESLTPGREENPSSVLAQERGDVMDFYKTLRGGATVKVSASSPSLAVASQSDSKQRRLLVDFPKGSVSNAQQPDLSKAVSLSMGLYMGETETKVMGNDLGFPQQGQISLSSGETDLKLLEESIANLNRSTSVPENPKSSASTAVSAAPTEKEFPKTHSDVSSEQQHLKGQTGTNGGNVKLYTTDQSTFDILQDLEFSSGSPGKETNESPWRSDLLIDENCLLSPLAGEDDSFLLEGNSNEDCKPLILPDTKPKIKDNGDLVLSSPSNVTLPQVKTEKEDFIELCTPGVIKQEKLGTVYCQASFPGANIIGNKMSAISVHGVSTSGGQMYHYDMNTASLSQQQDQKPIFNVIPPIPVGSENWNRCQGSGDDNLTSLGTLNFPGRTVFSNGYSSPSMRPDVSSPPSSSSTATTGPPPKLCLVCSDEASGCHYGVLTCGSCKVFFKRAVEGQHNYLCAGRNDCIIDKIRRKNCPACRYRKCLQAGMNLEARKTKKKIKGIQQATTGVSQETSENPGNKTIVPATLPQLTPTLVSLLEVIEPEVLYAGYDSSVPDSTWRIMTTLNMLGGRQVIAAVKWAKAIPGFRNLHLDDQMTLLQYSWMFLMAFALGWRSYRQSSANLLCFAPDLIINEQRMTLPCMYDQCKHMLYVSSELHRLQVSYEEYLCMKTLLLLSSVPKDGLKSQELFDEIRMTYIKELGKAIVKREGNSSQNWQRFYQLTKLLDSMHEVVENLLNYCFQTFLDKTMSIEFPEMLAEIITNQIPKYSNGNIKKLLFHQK
Chain of Vitamin D3 receptor (Homo sapiens) (P11473 whole entry, looked up): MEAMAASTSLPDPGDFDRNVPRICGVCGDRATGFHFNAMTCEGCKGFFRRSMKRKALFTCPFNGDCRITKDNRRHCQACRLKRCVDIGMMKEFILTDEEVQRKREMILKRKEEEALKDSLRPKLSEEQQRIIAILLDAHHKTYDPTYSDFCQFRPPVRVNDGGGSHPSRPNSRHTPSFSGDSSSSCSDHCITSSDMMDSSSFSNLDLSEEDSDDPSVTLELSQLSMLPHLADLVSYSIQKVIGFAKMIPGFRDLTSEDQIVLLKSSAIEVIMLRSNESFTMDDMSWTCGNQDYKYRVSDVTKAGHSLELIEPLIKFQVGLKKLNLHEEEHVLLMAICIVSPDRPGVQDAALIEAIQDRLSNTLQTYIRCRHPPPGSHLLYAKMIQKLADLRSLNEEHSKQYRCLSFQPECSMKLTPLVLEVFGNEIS

C=C(C)C(=O)OCC(CC)(COC(=O)C(=C)C)COC(=O)C(=C)C
-6.08%: max response [6]
inactive: Potency [2] | Potency [4] | Potency [5] | max response [7] 13.1% | activation [8] -3.72% | activation [9] 0.727% | activation [10] -0.628% | max response [11] -3.37% | Potency [12] | max response [13] -12% | max response [14] -15.9% | Potency [15] | max response [16] -1.04% | outcome [17]
9.24%: max response [1]
-12.4%: max response [3]

CCC(C)OC(=O)N1CCCCC1CCO (stereo not given)
-13%: max response [6]
49.3%: max response [1]
-14.7%: max response [3]
inactive: Potency [2] | Potency [18] | outcome [19] | Potency [4] | Potency [5] | max response [7] 3.95% | activation [8] -2.97% | activation [9] -1.57% | activation [10] 1.16% | max response [11] -1.06% | Potency [12] | max response [13] -23.7% | max response [14] -6.27% | Potency [15] | max response [16] -1.56% | outcome [17]

CCCCCCOCCOCCO
-32.9%: max response [1]
inactive: Potency [20] | Potency [2] | Potency [4] | Potency [5] | max response [7] 2.18% | activation [10] -0.48% | Potency [12] | max response [13] -7.8% | max response [14] -5.42% | Potency [15] | max response [16] -1.74% | outcome [17]
-13.6%: max response [6]
-8.61%: max response [3]

CCOC(=O)C(C)Oc1ccc(Oc2nc3ccc(Cl)cc3o2)cc1 (stereo not given)
-2.48%: max response [1]
11.3%: max response [3]
inactive: Potency [20] | Potency [2] | Potency [18] | outcome [19] | Potency [4] | activation [8] -9.4% | activation [9] 2.54% | activation [10] 0.871% | max response [11] 26% | max response [13] 6.64% | max response [14] 2.68% | max response [16] -9.57% | outcome [17]

CCCCCCCC[Si](OCC)(OCC)OCC
2.69%: max response [1]
-6.97%: max response [6]
inactive: Potency [20] | Potency [2] | Potency [18] | Potency [5] | max response [7] -6.63% | activation [8] 1.43% | activation [9] 1.32% | activation [10] 0.203% | Potency [12] | max response [13] 5.53% | max response [14] 0.144% | max response [16] 6.41% | outcome [17]

CCCCCCCCCCCCc1ccccc1
-7.45%: max response [3]
-16.5%: max response [6]
-16.9%: max response [1]
inactive: Potency [2] | Potency [18] | Potency [4] | max response [7] 3.12% | activation [8] -0.535% | activation [9] 1.6% | activation [10] 0.463% | max response [11] -0.756% | Potency [12] | max response [14] 2.81% | Potency [15] | max response [16] 0.082% | outcome [17]

CS(C)=O
23%: max response [1]
-13.1%: max response [6]
inactive: Potency [20] | Potency [2] | Potency [18] | Potency [5] | max response [7] 10.4% | activation [8] 1.22% | activation [9] 0.392% | activation [10] 0.193% | max response [11] 0.892% | Potency [12] | max response [13] 16.4% | max response [14] 1.99% | Potency [15] | max response [16] 2.97% | outcome [17]

CC(C)(C)c1ccc(C(=O)O)cc1
29.8%: max response [1]
0.0983%: max response [3]
inactive: Potency [20] | Potency [2] | Potency [18] | outcome [19] | Potency [4] | Potency [5] | max response [7] -3.02% | activation [10] 2.5% | max response [11] -0.433% | Potency [12] | max response [14] -3.22% | Potency [15] | max response [16] -0.15% | outcome [17]
-7.4%: max response [6]

CC(COc1ccc(C(C)(C)C)cc1)OS(=O)OCCCl (stereo not given)
82.6%: max response [1]
inactive: Potency [2] | Potency [5] | activation [10] 12.5% | max response [11] -2.96% | max response [13] -25.1% | max response [14] -26.1% | Potency [15] | max response [16] -11.7%

C=CC(=O)OCCOc1ccccc1
-0.297%: max response [6]
-44.3%: max response [1]
inactive: Potency [20] | Potency [2] | Potency [18] | outcome [19] | Potency [5] | max response [7] -20.4% | activation [8] 0.464% | activation [10] -0.084% | max response [11] -0.522% | max response [14] -15.9% | Potency [15] | max response [16] 2.62% | outcome [17]

CCCCCCCC/C=C\CCCCCCCCO
-18.5%: max response [3]
8.68%: max response [1]
0.0391%: max response [6]
inactive: Potency [20] | Potency [2] | Potency [18] | outcome [19] | Potency [4] | Potency [5] | max response [7] 6.68% | activation [9] -1.39% | activation [10] 0.617% | Potency [12] | max response [14] -11.8% | Potency [15] | max response [16] -0.215%

CCCCCCC(C)(C)S
inactive: Potency [20] | Potency [4] | Potency [5] | max response [7] 4.42% | activation [9] -2.27% | activation [10] -1.46% | max response [11] -1.64% | Potency [12] | max response [13] -9.96% | max response [14] -17.8% | max response [16] -1.98% | outcome [17]
-14.4%: max response [6]
-19.5%: max response [3]

COc1cc(Cl)c(OC)cc1N
1.78%: max response [6]
-0.344%: max response [1]
inactive: Potency [20] | Potency [2] | Potency [18] | outcome [19] | Potency [4] | max response [7] -0.61% | max response [11] -0.316% | Potency [12] | max response [13] 1.98% | max response [14] -8.15% | Potency [15] | max response [16] 6.4%
-3.24%: max response [3]
